# Test results as given in publication PMC5540273 (PLoS ONE, 2017).
# Several values for one entry are separate records, joined by “and”; a condition that tells them apart may be missing. Equal entries are not always repeated. Where two headings read alike, the source gives them in different places.
# Key:
# [1] = test system: PAK4; details: concentration: 1 μM, replicates: in singlicate, n = 1
# [2] = test system: PAK6; details: concentration: 1 μM, replicates: in singlicate, n = 1
# [3] = test system: PAK7; details: concentration: 1 μM, replicates: in singlicate; n = 1
# [4] = test system: T1, PCTK1; details: concentration: 1 μM, replicates: in singlicate; n = 1
# T1 construct: gene CDK16
# [5] = test system: T2, PCTK2; details: concentration: 1 μM, replicates: in singlicate, n = 1
# T2 construct: gene CDK17
# [6] = test system: T3, PCTK3; details: concentration: 1 μM, replicates: in singlicate, n = 1
# T3 construct: gene CDK18
# [7] = test system: PDGFRA; details: concentration: 1 μM, replicates: in singlicate, n = 1
# [8] = test system: PDGFRB; details: concentration: 1 μM, replicates: in singlicate, n = 1
# [9] = test system: PDPK1; details: concentration: 1 μM, replicates: in singlicate, n = 1
# [10] = test system: PFTAIRE2; details: concentration: 1 μM, replicates: in singlicate, n = 1
# [11] = test system: T4, PFTK1; details: concentration: 1 μM, replicates: in singlicate, n = 1
# T4 construct: gene CDK14
# [12] = test system: PHKG1; details: concentration: 1 μM, replicates: in singlicate, n = 1
# [13] = test system: PHKG2; details: concentration: 1 μM, replicates: in singlicate; n = 1
# [14] = test system: PIK3C2B; details: concentration: 1 μM, replicates: in singlicate; n = 1
# [15] = test system: PIK3C2G; details: concentration: 1 μM, replicates: in singlicate; n = 1
# [16] = test system: PIK3CA; details: concentration: 1 μM, replicates: in singlicate, n = 1
# [17] = test system: PIK3CB; details: concentration: 1 μM, replicates: in singlicate, n = 1
# [18] = test system: PIK3CD; details: concentration: 1 μM, replicates: in singlicate; n = 1
# [19] = test system: PIK3CG; details: concentration: 1 μM, replicates: in singlicate, n = 1
# [20] = test system: T5, PIK4CB; details: concentration: 1 μM, replicates: in singlicate, n = 1
# T5 construct: gene PI4KB
# 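Further: KINOMEscan kinase panel screen.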
smiles,measurement,setting,value
COc1ccc(S(=O)(=O)NC2CCN(c3cc(C)nc(Nc4cccc(C#N)c4)n3)CC2)cc1.O=C(O)C(F)(F)F [GSK1653539],%Inh,[1],0%
same,%Inh,[2],0%
same,%Inh,[3],30%
same,%Inh,[4],0%
same,%Inh,[5],0%
same,%Inh,[6],0%
same,%Inh,[7],0%
same,%Inh,[8],12%
same,%Inh,[9],0%
same,%Inh,[10],3%
same,%Inh,[11],11%
same,%Inh,[12],0%
same,%Inh,[13],9%
same,%Inh,[14],12%
same,%Inh,[15],0%
same,%Inh,[16],6%
same,%Inh,[17],100%
same,%Inh,[18],0%
same,%Inh,[19],33%
same,%Inh,[20],0%
c1ccc(-c2cc(-c3c[nH]nc3-c3ccccn3)ccn2)cc1 [GW576604],%Inh,[1],0%
same,%Inh,[2],0%
same,%Inh,[3],0%
same,%Inh,[4],0%
same,%Inh,[5],0%
same,%Inh,[6],36%
same,%Inh,[7],0%
same,%Inh,[8],17%
same,%Inh,[9],0%
same,%Inh,[10],16%
same,%Inh,[11],39%
same,%Inh,[12],0%
same,%Inh,[13],0%
same,%Inh,[14],0%
same,%Inh,[15],0%
same,%Inh,[16],0%
same,%Inh,[17],0%
same,%Inh,[18],0%
same,%Inh,[19],0%
same,%Inh,[20],0%
CN(C1=C(c2ccccc2)C(=O)NC1=O)c1ccccc1 [SB-334860],%Inh,[1],5%
same,%Inh,[2],0%
same,%Inh,[3],18%
same,%Inh,[4],5%
same,%Inh,[5],8%
same,%Inh,[6],11%
same,%Inh,[7],0%
same,%Inh,[8],19%
same,%Inh,[9],5%
same,%Inh,[10],27%
same,%Inh,[11],21%
same,%Inh,[12],0%
same,%Inh,[13],0%
same,%Inh,[14],0%
same,%Inh,[15],3%
same,%Inh,[16],0%
same,%Inh,[17],25%
same,%Inh,[18],7%
same,%Inh,[19],10%
same,%Inh,[20],13%
Cn1cc(-c2ccc3c(c2)CCN3C(=O)Cc2ccccc2Cl)c2c(N)ncnc21 [GSK2608885],%Inh,[1],0%
same,%Inh,[2],13%
same,%Inh,[3],23%
same,%Inh,[4],7%
same,%Inh,[5],0%
same,%Inh,[6],0%
same,%Inh,[7],78%
same,%Inh,[8],99.9%
same,%Inh,[9],23%
same,%Inh,[10],14%
same,%Inh,[11],8%
same,%Inh,[12],1%
same,%Inh,[13],0%
same,%Inh,[14],0%
same,%Inh,[15],0%
same,%Inh,[16],0%
same,%Inh,[17],11%
same,%Inh,[18],30%
same,%Inh,[19],3%
same,%Inh,[20],8%
Cl.Cl.Cl.Fc1ccc(-c2ncn(C3CCNCC3)c2-c2ccnc(Nc3ccccc3)n2)cc1 [SB-238039],%Inh,[1]; 1 µM,9% and 12%
same,%Inh,[2]; 1 µM,0% and 11%
same,%Inh,[3],10%
same,%Inh,[4],0%
same,%Inh,[5]; 1 µM,0% and 4%
same,%Inh,[6]; 1 µM,0% and 6%
same,%Inh,[7]; 1 µM,0% and 26%
same,%Inh,[8]; 1 µM,52% and 13%
same,%Inh,[9]; 1 µM,6% and 0%
same,%Inh,[10]; 1 µM,0% and 21%
same,%Inh,[11]; 1 µM,16% and 0%
same,%Inh,[12]; 1 µM,4% and 0%
same,%Inh,[13],0%
same,%Inh,[14],0%
same,%Inh,[15],0%
same,%Inh,[16]; 1 µM,6% and 0%
same,%Inh,[17]; 1 µM,0% and 13%
same,%Inh,[18],0%
same,%Inh,[19]; 1 µM,0% and 26%
same,%Inh,[20]; 1 µM,7% and 34%
Cc1c2ccc(N(C)c3ccnc(Nc4cccc(S(N)(=O)=O)c4)n3)cc2nn1Cc1ccccc1.Cl.Cl [GW787226],%Inh,[1],0%
same,%Inh,[2],0%
same,%Inh,[3],10%
same,%Inh,[4],0%
same,%Inh,[5],0%
same,%Inh,[6],4%
same,%Inh,[7],99.7%
same,%Inh,[8],100%
same,%Inh,[9],0%
same,%Inh,[10],0%
same,%Inh,[11],27%
same,%Inh,[12],0%
same,%Inh,[13],0%
same,%Inh,[14],5%
same,%Inh,[15],0%
same,%Inh,[16],0%
same,%Inh,[17],0%
same,%Inh,[18],0%
same,%Inh,[19],0%
same,%Inh,[20],0%
COc1cc2c(cc1OC[C@@H](O)CO)ncc1c3ccc(C#N)cc3[nH]c21,%Inh,[1],0%
same,%Inh,[2],0%
same,%Inh,[3],11%
same,%Inh,[4],0%
same,%Inh,[5],0%
same,%Inh,[6],0%
same,%Inh,[7],99.2%
same,%Inh,[8],91.4%
same,%Inh,[9],8%
same,%Inh,[10],6%
same,%Inh,[11],0%
same,%Inh,[12],95.5%
same,%Inh,[13],99.2%
same,%Inh,[14],0%
same,%Inh,[15],0%
same,%Inh,[16],18%
same,%Inh,[17],0%
same,%Inh,[18],2%
same,%Inh,[19],9%
same,%Inh,[20],0%
COc1ccc(Nc2ncc(C#N)c(Nc3ccccc3C(N)=O)n2)cc1N1CCN(C)CC1.Cl [GSK1558669],%Inh,[1],99.2%
same,%Inh,[2],93.9%
same,%Inh,[3],99.9%
same,%Inh,[4],99.2%
same,%Inh,[5],98.2%
same,%Inh,[6],88%
same,%Inh,[7],97.9%
same,%Inh,[8],100%
same,%Inh,[9],37%
same,%Inh,[10],97.6%
same,%Inh,[11],99.4%
same,%Inh,[12],89%
same,%Inh,[13],85%
same,%Inh,[14],0%
same,%Inh,[15],0%
same,%Inh,[16],0%
same,%Inh,[17],0%
same,%Inh,[18],0%
same,%Inh,[19],0%
same,%Inh,[20],15%
Cn1ccc2ncnc(Oc3ccc(NC(=O)Nc4ccncc4)c(Cl)c3)c21,%Inh,[1],3%
same,%Inh,[2],1%
same,%Inh,[3],0%
same,%Inh,[4],0%
same,%Inh,[5],0%
same,%Inh,[6],0%
same,%Inh,[7],27%
same,%Inh,[8],16%
same,%Inh,[9],36%
same,%Inh,[10],0%
same,%Inh,[11],0%
same,%Inh,[12],0%
same,%Inh,[13],5%
same,%Inh,[14],16%
same,%Inh,[15],43%
same,%Inh,[16],11%
same,%Inh,[17],0%
same,%Inh,[18],26%
same,%Inh,[19],26%
same,%Inh,[20],0%
O=C1NC(=O)C(N2CCc3ccccc32)=C1c1cccc(Cl)c1 [SB-408010],%Inh,[1],13%
same,%Inh,[2],13%
same,%Inh,[3],6%
same,%Inh,[4],0%
same,%Inh,[5],0%
same,%Inh,[6],16%
same,%Inh,[7],9%
same,%Inh,[8],5%
same,%Inh,[9],0%
same,%Inh,[10],0%
same,%Inh,[11],5%
same,%Inh,[12],0%
same,%Inh,[13],0%
same,%Inh,[14],0%
same,%Inh,[15],0%
same,%Inh,[16],0%
same,%Inh,[17],33%
same,%Inh,[18],9%
same,%Inh,[19],0%
same,%Inh,[20],5%
